The campaign covered roughly 3,400 compounds. About 840 (25%) were called active. About 11% were inconclusive and are not listed. The list is a sample of the results. Measured potencies and affinities stand elsewhere. Values without a mark were called inactive.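 Rule for the calls: active = fitted half-maximal concentration of signal decrease at or below twice the sample's top tested concentration; inconclusive = flat curve between -70 and -30 percent, or poor fit; inactive = flat within 30 percent, signal rise, or potency above limit.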

The nature of this assay: T. gondii growth inhibition with IFN-gamma, dose response, cell-based, ME49Luc, HeLa, luciferase, 72 h (AID 1259418). Conditions: T. gondii ME49Luc in IFN-y HeLa, active compounds read low, -100% = high-dose IFN-γ control wells; at 19.5 µM unless noted.
Turning to `CN1C(=O)CCc2cc(NC(=O)C3CCC3)ccc21`, the max activity is 8.04%. Turning to `CN1C(=O)CCc2cc(NC(=O)C3CCCCC3)ccc21`, the max activity was 40.8%. Take `COc1ccc(-c2nc(Nc3cc(OC)c(OC)c(OC)c3)c3ccccc3n2)cc1`: the max activity is -9.87% [at 0.16 µM].

Consider `O=C(CCC1N=C2c3ccccc3N=C(SCc3cc(=O)n4cc(Cl)ccc4n3)N2C1=O)NCc1ccc2c(c1)OCO2` (stereo unspecified), for which the max activity was -18.4% [at 10 µM].

As to `CCCCN(C)C(=O)Cn1c(=O)c(S(=O)(=O)c2ccccc2)cc2cc(C)ccc21`, the max activity was -7.02% [at 0.35 µM].

Turning to `COc1ccc(C(=O)N2CCC3(CC2)Nc2ccc(C)c(C)c2-n2cccc23)cc1`, the max activity is 7.01% [at 0.68 µM]. In the case of `Cc1ccc(S(=O)(=O)N2CCC(C(=O)NCCc3csc(-c4ccccc4)n3)CC2)cc1C`, the max activity was 12.1% [at 1.35 µM].

Take `CCS(=O)(=O)N1CCC(C(=O)NCCc2csc(-c3ccccc3)n2)CC1`: the max activity was -17%. For the molecule `Cc1ccc(S(=O)(=O)N2CCC(C(=O)NCCc3csc(-c4ccccc4)n3)CC2)c(C)c1`, the max activity is 19.2% [at 0.35 µM]. To `O=C(NCCc1csc(-c2ccccc2)n1)C1CCN(S(=O)(=O)c2ccccc2F)CC1` belongs 8.96% [at 0.16 µM].

`COc1ccc(-c2nc3c(s2)CN(C(=O)Nc2ccccc2C(F)(F)F)CC3)cc1`: the max activity is 102%. To `Cc1nc(Nc2ccc(F)cn2)sc1C(=O)N1CCC(C(N)=O)(N2CCCCC2)CC1` belongs 6.22%; to `COc1ccccc1NC(=O)Nc1ccc(-c2nc(-c3cccc(Br)c3)co2)cc1`, 8.23%. On to `Cc1ccc2c(c1)cc(S(=O)(=O)c1ccccc1)c(=O)n2CC(=O)NCCC(C)C`, for which the max activity was -4.39% [at 5 µM].

`COc1ccc(-c2nc(N3CCN(c4cccc(Cl)c4)CC3)c3ccccc3n2)cc1`: the max activity is -7.34% [at 10 µM]. On to `COC(=O)c1ccccc1NC(=O)N1CCN(Cc2nc(-c3cccc(Cl)c3)oc2C)CC1`, for which the max activity is 3.54% [at 2.6 µM]. As to `COc1ccccc1NC(=O)CN1CCC2(CC1)N=C(c1ccc(Cl)cc1)C(=O)N2`, the max activity is -13.9% [at 1.35 µM]. Regarding `Cc1ccc(C)c(-c2coc(-c3ccc(NC(=O)CC(C)C)cc3)n2)c1`, the max activity was -23% [at 10 µM]. For the molecule `COc1ccc(-c2nc(CSc3nc4c(c(=O)[nH]3)CN(Cc3ccccc3)CC4)c(C)o2)cc1`, the max activity is 9.43% [at 1.35 µM].

For the molecule `Cn1cnc2c1C(C(=O)O)CN(C(=O)c1ccsc1)C2` (stereo unspecified), the max activity was 44.9%. To `C=CCN1CCC2(CC1)CC(NCc1ccc(C)s1)c1ccccc1O2` (stereo unspecified) belongs -7.33% [at 1.2 µM]; to `O=C(CCC1Nc2c3ccccc3nc(=S)n2C1=O)NCCN1CCN(c2cccc(Cl)c2)CC1` (stereo unspecified), 7.2% [at 5 µM]. For `CCCCNC(=O)CC1Nc2c3ccccc3nc(=S)n2C1=O` (stereo unspecified), the max activity is -20.7% [at 10 µM].

In the case of `COc1ccccc1CNC(=O)CC1Nc2c3ccccc3nc(=S)n2C1=O` (stereo unspecified), the max activity is 46.9% [at 0.16 µM].

As to `O=C(CC1Nc2c3ccccc3nc(=S)n2C1=O)NCc1ccc(F)cc1` (stereo unspecified), the max activity is 15.6% [at 0.16 µM]. In the case of `CCCCCNC(=O)CC1Nc2c3ccccc3nc(=S)n2C1=O` (stereo unspecified), the max activity is -10.3% [at 10 µM].

As for `O=C(CC1Nc2c3ccccc3nc(=S)n2C1=O)NCc1ccc(Cl)cc1` (stereo unspecified), the max activity was 15.8%. Turning to `O=C(CCC1Nc2c3ccccc3nc(=S)n2C1=O)NCCN1CCN(c2ccccc2)CC1` (stereo unspecified), the max activity is 19.8% [at 0.16 µM]. As to `O=C(CC1Nc2c3ccccc3nc(=S)n2C1=O)NCc1ccccc1` (stereo unspecified), the max activity is 26.5% [at 2.6 µM]. As for `CCc1nc(OCC(=O)Nc2ccc(Br)cc2)c2ccccc2n1`, the figure is 33.9% [at 0.68 µM]. On to `CCc1onc(C)c1C1CCCN1C(=O)Cn1nc(C(F)(F)F)c2c1CCCC2` (stereo unspecified), for which the max activity is 9.22% [at 2.6 µM]. To `CN(C)S(=O)(=O)N1C[C@@H]2CN(Cc3ccoc3)CCO[C@H]2C1` belongs 25.4%; to `Cc1cnc(N2Cc3nccn3CC(CN3CCCC3)C2)nc1` (stereo unspecified), 46.2%; to `COc1ccc(-c2nc3c(s2)CN(C(=O)Nc2cc(C)ccc2C)CC3)cc1`, 75%. In the case of `COc1ccccc1N(Cc1nc(-c2ccc(OC(C)C)cc2)oc1C)S(=O)(=O)c1ccccc1`, the max activity was -5.99% [at 1.35 µM].

For the molecule `CCOc1ccc(-c2nc(CN(c3ccccc3OC)S(=O)(=O)c3ccc(C)cc3)c(C)o2)cc1`, the max activity was 17.2% [at 0.68 µM]. Take `CCOc1ccccc1N(Cc1nc(-c2cccc(C)c2)oc1C)S(=O)(=O)c1ccccc1`: the max activity is 3.42% [at 0.68 µM]. To `COc1ccc(-c2nc(CN(c3ccccc3OC)S(=O)(=O)c3ccccc3)c(C)o2)cc1` belongs 24.5% [at 10 µM]. On to `CCOc1ccccc1CNc1nc(-c2ccc(OC)cc2)nc2ccccc12`, for which the max activity is -11.7% [at 0.35 µM]. As for `NC(=O)C1(N2CCCCC2)CCN(c2ncc(NC(=O)c3ccccc3)cc2C(=O)O)CC1`, the max activity is 14.4% [at 0.16 µM].

Consider `Cc1cccc(N2CCN(c3nc(-c4ccc(Cl)cc4)nc4ccccc34)CC2C)c1` (stereo unspecified), for which the max activity was -29% [at 0.35 µM]. For `Cc1ccc2c(c1C)-n1cccc1C1(CCN(C(=O)c3cccc(Br)c3)CC1)N2`, the max activity was -13.6% [at 1.35 µM].

Regarding `Cc1nc(OCC(=O)Nc2ccc(Cl)cc2Cl)c2ccccc2n1`, the max activity is 23% [at 5 µM]. For the molecule `Cc1ccc(-c2coc(-c3ccc(NC(=O)C(C)C)cc3)n2)c(C)c1`, the max activity is -33.6% [at 5 µM]. With `Cc1ccc(-c2coc(-c3ccc(NC(=O)Nc4ccccc4F)cc3)n2)cc1`, the max activity was 86.4% [at 10 µM]. To `Cc1oc(-c2ccccc2)nc1Cn1nnc(-c2nc(-c3ccc(C(F)(F)F)cc3)no2)c1C` belongs 47.1%; to `CN(C)C(=O)COCC1CN(S(C)(=O)=O)Cc2nnn(C)c21` (stereo unspecified), 28%; to `Cc1csc(-c2cc(S(=O)(=O)N3CCC(Cc4ccccc4)CC3)c(C)s2)n1`, -11.8% [at 0.16 µM]. `Cc1ccc(C(=O)Nc2c(C(=O)N3CCN(c4ccccn4)CC3)[nH]c3ccc(C)cc23)cc1`: the max activity is 31.1% [at 0.68 µM]. In the case of `Cc1ccc2c(c1C)-n1cccc1C1(CCN(C(=O)c3ccccc3C(F)(F)F)CC1)N2`, the max activity was -6.6% [at 5 µM].

For `COc1ccc2c(c1)NC1(CCN(C(=O)c3cc(OC)c(OC)c(OC)c3)CC1)c1cccn1-2`, the max activity was 9.35% [at 0.35 µM]. As for `COc1ccc2c(c1)NC1(CCN(C(=O)COc3cccc(C)c3)CC1)c1cccn1-2`, the figure is -5.04% [at 0.16 µM]; as for `COc1cc(OC)cc(C(=O)N2CCC3(CC2)Nc2cc(F)ccc2-n2cccc23)c1`, 10.1%; as for `COc1ccc(OCC(=O)N2CCC3(CC2)Nc2cc(F)ccc2-n2cccc23)cc1`, 4.86% [at 10 µM]. Consider `COc1ccc(-c2nc(Nc3ccc(F)cc3Cl)c3ccccc3n2)cc1`, for which the max activity is 8.01%. To `Cc1oc(-c2ccccc2)nc1Cn1nnc(-c2nc(-c3ccc(Cl)cc3)no2)c1C` belongs 11.1%. For the molecule `N#CCSC1=Nc2ccccc2C2=NC(CC(=O)NC3CCCCC3)C(=O)N12` (stereo unspecified), the max activity is 23.6% [at 10 µM]. On to `CC(=O)N1Cc2ncn(CC3CC3)c2C(COCC2CCOCC2)C1` (stereo unspecified), for which the max activity is 8.65%. In the case of `COCC1CN(C(=O)c2cc(C)on2)Cc2c1cnn2CC1CC1` (stereo unspecified), the max activity is 27.1%. As for `CCOc1ccccc1C(=O)N1CCC2(CC1)Nc1ccc(C)c(C)c1-n1cccc12`, the figure is -6.2% [at 2.6 µM]. With `COc1ccccc1N(Cc1nc(-c2ccccc2)oc1C)S(=O)(=O)c1ccccc1`, the max activity is -5.89% [at 0.35 µM]. In the case of `COc1ccc(S(=O)(=O)N(Cc2nc(-c3cccc(Cl)c3)oc2C)c2ccccc2OC)cc1`, the max activity was -7.97% [at 5 µM]. To `CCOc1ccc(NC(=O)Nc2ccc(-c3nc(-c4ccc(C)cc4)co3)cc2)cc1` belongs 62.7%; to `N#CCSC1=Nc2ccccc2C2=NC(CCC(=O)NCc3ccc4c(c3)OCO4)C(=O)N12` (stereo unspecified), 17.8%. As to `CCc1c(C)sc2c1CCN(Cc1nc(-c3cc(C)ccc3C)oc1C)C2c1ccccc1` (stereo unspecified), the max activity is 12.6% [at 5 µM]. Take `CN1CCN(C(=O)Cc2ccsc2)Cc2cccnc21`: the max activity is 40%. To `Cc1ccnc(Nc2nc(C)c(C(=O)N3CCC(C(N)=O)(N4CCCCC4)CC3)s2)c1` belongs -7.52% [at 0.35 µM]. As for `Clc1ccccc1-c1nc(NCCCc2ccccc2)c2ccccc2n1`, the max activity is -24.4% [at 10 µM]. As for `COc1ccc(-c2nc(Nc3ccccc3)c3ccccc3n2)cc1`, the figure is 6.36% [at 10 µM]; as for `CCN(CCNc1nc(-c2ccccc2Cl)nc2ccccc12)c1cccc(C)c1`, 12.3%. As to `CCc1ccc(Nc2nc(-c3ccc(OC)cc3)nc3ccccc23)cc1`, the max activity was -16.2% [at 0.35 µM]. Turning to `COc1ccc(Nc2nc(-c3ccc(OC)cc3)nc3ccccc23)cc1`, the max activity is 12.9%. In the case of `COc1ccc(-c2nc(Nc3cc(OC)ccc3OC)c3ccccc3n2)cc1`, the max activity was -18.7% [at 5 µM]. For the molecule `COc1ccc(-c2nc(Nc3ccccc3OC)c3ccccc3n2)cc1`, the max activity is 20%. With `COc1ccc(-c2nc(Nc3ccc(CN4CCCCC4)cc3)c3ccccc3n2)cc1`, the max activity is 10.9% [at 10 µM].

Turning to `Cc1ccccc1CC(=O)N1CCC2(CC1)Nc1cc(F)ccc1-n1cccc12`, the max activity was 10.3% [at 0.68 µM].

Values taken from PubChem BioAssay AID1259418 (Broad Institute, 2018).
